Coupling enz = qHTS Assay for Inhibitors of Fructose-1,6-bisphosphate Aldolase from Giardia Lamblia: Coupling assay counterscreen. coupling enzyme system counterscreen, AmpLite Red fluorescence. activity change, negative = inhibition, % at 58.2 µM, hits read low. 0.67% of 290,000 active. AID 2472, 2010; in the data active means activity change below about -30%
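Compounds tested against the coupling enzymes alone at 57.5 uM final; readout was AmpLite Red fluorescence (525/598 nm) after 20 min at RT.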
VP16 counter = VP16 counterscreen qHTS for inhibitors of ROR gamma transcriptional activity. Drosophila S2 Gal4-VP16 UAS-luciferase, luminescence, 20 h. Potency, µM (top dose mostly 53.6 µM), without a hit: top-dose activity, negative = inhibition, most hits filed as inhibitors. 3.5% of 310,000 active;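 further: Gal4-VP16 expression switched on by copper sulfate through the metallothionein promoter; potency means the concentration at half of the fitted maximal effect; nearly all actives have a fitted effect of over 50% in size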
TSHR antag = Antagonists of the Thyroid Stimulating Hormone Receptor: HTS campaign | Thyrotropin receptor (Homo sapiens), P16473 | 0.2% of 330,000 active | activity change, negative = inhibition, % at 11.5 µM | TSHR-expressing cells, TSH-stimulated cAMP HTRF, 2 h; stronger effect = lower value;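 active means activity change below a set negative limit, meaning inhibition stronger than a set level, cut at about -70% in these data; inconclusive means activity change between two set negative limits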
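Freshly harvested TSHR cells receive pin-tooled compound, then EC80 TSH at 4nM final. After 2 hours at 37 deg C, antibody in lysis buffer and cAMP-d2 are added; 30 minutes at ambient temperature precede the HTRF read.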
ELG1 repair inh = qHTS screen for small molecules that inhibit ELG1-dependent DNA repair in human embryonic kidney (HEK293T) cells expressing luciferase-tagged ELG1; Potency, µM (highest dose often 46.1 µM), without a hit: top-dose activity change, negative = inhibition, actives largely listed as inhibitors; HEK293T ELG1-luciferase reporter, luminescence, 16 h; DNA damage induced by 5-fluorouridine; 2.3% of 330,000 active; further: potency means the concentration at half of the fitted maximal effect; nearly all actives have a fitted effect of over 55% in size
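Step one: seed 2,000 cells per well. Step two: pin-transfer compound or DMSO alongside 5-fluorouridine. Step three: incubate 16 hr, 37 °C, 5% CO2. Step four: add ONE-Glo, wait 30 min, read luminescence.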
RORg inh = qHTS for inhibitors of ROR gamma transcriptional activity. Potency, µM (top dose mostly 53.6 µM), for the others: top-dose activity change, negative = inhibition, usual class: inhibitors. 5.4% of 310,000 active. Nuclear receptor ROR-gamma (Mus musculus), P51450. Drosophila S2 Gal4-RORgamma UAS-luciferase reporter, 20 h. AID 2551, 2010; further: potency means the concentration at half of the fitted maximal effect; nearly all actives have a fitted effect of over 60% in size
Target sequence (P51450 whole entry, looked up, the tested form may be a part): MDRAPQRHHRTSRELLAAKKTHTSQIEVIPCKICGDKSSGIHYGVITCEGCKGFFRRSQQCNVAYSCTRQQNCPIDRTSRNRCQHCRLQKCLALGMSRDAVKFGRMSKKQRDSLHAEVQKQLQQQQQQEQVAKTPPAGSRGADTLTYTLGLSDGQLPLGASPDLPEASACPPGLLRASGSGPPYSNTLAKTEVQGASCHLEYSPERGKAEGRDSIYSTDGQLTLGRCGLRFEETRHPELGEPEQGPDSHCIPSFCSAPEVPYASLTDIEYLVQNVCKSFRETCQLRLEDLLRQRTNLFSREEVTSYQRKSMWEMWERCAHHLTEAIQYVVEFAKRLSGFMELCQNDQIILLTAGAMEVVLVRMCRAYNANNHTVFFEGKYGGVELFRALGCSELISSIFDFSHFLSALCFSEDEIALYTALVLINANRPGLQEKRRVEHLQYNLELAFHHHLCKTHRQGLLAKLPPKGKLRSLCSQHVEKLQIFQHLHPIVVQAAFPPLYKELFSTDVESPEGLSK
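A Gal4/UAS one-hybrid system in insect cells: metallothionein-promoter Gal4–ROR gamma fusion plus Photinus luciferase reporter. Copper sulfate 700 uM final, 20 hr ambient incubation, luminescent detection after 10 min with reagent.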
Active calls of the source: *; u = inconclusive; x = no result given; [ ] = remark or other dose. Only some compounds are listed: those with a hit (about 8% of all), similar ones and a draw of the others. Unless noted, the call rests on the fitted dose curve; in most records, active means well fitted curve in the direction sought with a large enough effect; inconclusive means small, poorly fitted or top-dose-only effect, or another doubt; inactive means no such curve, though single readings can be large; an effect the other way counts as inactive or inconclusive. On the % scale 0 is the no-effect control and ±100 the full control effect.

SMILES	Coupling enz	VP16 counter	TSHR antag	ELG1 repair inh	RORg inh
O=C(Cc1ccc(F)cc1)Nc1cccc(-c2cn3c(n2)SCC3)c1	1	3%	-8	16µM*	23%
CCCn1cnnc1CNC(=O)C1CCC(=O)N(CCc2ccc(OC)cc2)C1 (stereo not given)	6	-10%	-1	u	2%
CC(=O)NCCSc1ccc(S(=O)(=O)N2CCCC2)cn1	x	x	6	20%	x
CCOc1ccc(NC(=S)NCc2ccc3[nH]c(C)cc3c2)cc1	-1	10µM*	1	u	2.5µM*
C/C(=N\Nc1nc2ccccc2s1)c1ccc2c(c1)OCO2	4	u	10	u	u
O=C1CC(c2ccccc2)CC(O)=C1C=Nc1ccccc1 (stereo not given)	1	5%	9	-10%	18%
Cc1cccc(NC(=S)N2CCN(c3ccc(F)cc3)CC2)c1	3	u	1	2%	8.9µM*
CN(C)NC(=S)Nc1cccc(Cl)c1	0	7.1µM*	-6	0%	2.2µM*
CC(C)(C)c1ccc(OCCC(=O)Nc2ccc(N3CCOCC3)cc2N2CCOCC2)cc1	x	x	-13	21µM*	x
CC1CCc2c(sc(NC(=O)c3cccn3C)c2C(N)=O)C1 (stereo not given)	x	x	-8	u	x
Cc1nnn(-c2nonc2N)c1C(=O)N/N=C/c1ccccc1O	1	2.8µM*	1	u	1.3µM*
CCOc1ccc(N2CC(C(=O)NCCc3ccc(F)cc3)CC2=O)cc1 (stereo not given)	1	-6%	49	-15%	31%
CN(C)S(=O)(=O)c1cccc(NC(=O)CSc2nc3ccccc3[nH]2)c1	1	8%	-1	13µM*	14%
COc1ccc(Cl)cc1NC(=O)CCc1ccccc1	1	-3%	-9	-4%	6%
O=C(NCc1cccnc1)C1CC(c2ccc(Cl)c(Cl)c2)=NO1 (stereo not given)	0	-21%	2	-14%	u
S=c1[nH]nc(-c2ccncc2)n1/N=C/c1cccc(Cl)c1	8	-23%	1	-7%	4.5µM*
CCOC(=O)COc1ccc2c(C#N)c3ccccn3c2c1	-60*	17%[10 µM]	-2	-3%	-2%
O=C(Cn1nnc2c(cnn2-c2ccccc2)c1=O)NCc1cccs1	4	24%	5	0%	-3%
CCCCNC(=S)NNC(=O)c1c(C)nc2ccccn12	0	-11%	13	11%	13µM*
Fc1ccccc1NC(=S)NCCc1ccc(Cl)cc1	x	u	-1	u	8.9µM*
CCN(CC)S(=O)(=O)c1ccc(C(=O)Nc2cc(C)on2)cc1	2	-2%	2	2%	0%
Cc1ccc(-n2c(-c3ccc(Br)cc3)c[n+]3c2CCc2ccc4cccnc4c2-3)cc1	x	1.4µM*	u	u	7.1µM*
Cc1ccc(C(=O)OCC(=O)c2c[nH]c3ccccc23)cc1	1	13%	-1	u	2%
O=C(Nc1ccc(OC(F)F)c(Cl)c1)Nc1ccc2c(c1)OCO2	0	9%	-18	11%	7%
Cn1ncc2c(N3CCC(Cc4ccccc4)CC3)ncnc21	0	6%[10 µM]	-11	u	11%
SMILES	Coupling enz	VP16 counter	TSHR antag	ELG1 repair inh	RORg inh
CCOc1ccc(/C=N/Nc2nc(=O)[nH]nc2C)cc1OC	-1	-1%	-11	u	13µM*
CCOc1cc(NC(=S)Nc2cccc(C)c2)c(OCC)cc1NC(=O)CC(C)C	-2	20µM*	10	u	6.3µM*
COC(=O)C1=C2N(Cc3ccccc3)C(C)=C(C(=O)OC)C(c3ccccc3)N2C(=O)[C@](O)(C(=O)OC)C1 (stereo not given in full)	-1	-4%[10 µM]	x	x	-12%[10 µM]
S=c1[nH]c(-c2ccc(Br)cc2)cn1CCc1ccccc1	8	20%[10 µM]	-6	2%	6.3µM*
CC(=O)Nc1ccc(C2NC(C(=O)O)CCC2C)cc1 (stereo not given)	-3	-13%[10 µM]	x	x	7%[10 µM]
CCC(C)NC(=S)N1CCN(C(c2ccccc2)c2ccccc2)CC1 (stereo not given)	7	u	3	-10%	11µM*
CSCCC(NS(=O)(=O)c1ccc(C)cc1)C(=O)Nc1ccc(C)cn1 (stereo not given)	x	x	5	4%	x
COC(=O)c1ccccc1OCCCOc1ccc(C=O)cc1OC	0	10µM*	33	u	8.9µM*
COC(=O)c1ccc(CN2C(=O)NC(Cc3c[nH]c4ccccc34)C2=O)cc1 (stereo not given)	1	5%	-98*	27%	12%
CC(=O)c1cccc(NC(=S)NC(=O)c2cccc(C)c2)c1	0	u	-3	u	7.9µM*
CCOc1ccc(OCCNCc2ccc(OC(C)C(=O)N(C)C)c(OCC)c2)cc1 (stereo not given)	-3	6%	21	u	3%
Nc1ccc(N(CCO)CCO)cc1	-38*	-4%	-14	-2%	-23%
CCCCCn1c(Sc2ncccn2)nc2c1c(=O)[nH]c(=O)n2C	1	14%	20	-8%	-24%
CCCN(CC(=O)Nc1ccccc1OC)C(=O)c1ccc2c(c1)NC(=O)C(C)S2 (stereo not given)	x	x	-1	-2%	x
Cc1[nH]c2ccccc2c1/C=N/NC(=O)c1cccc(Br)c1	0	11%	-4	2%	-42%
COc1ccc(C=O)cc1OC(=O)N1CCOCC1	3	-4%	-3	13%	16%
CCc1ccc(C2CC(=O)N3CN(c4ccccc4)CSC3=C2C#N)cc1 (stereo not given)	-19	9%	-4	7%	u
O=C(N/N=C\c1cccc(F)c1)c1ccc(-c2ccccc2)cc1	x	2%	20	u	1%
CCOc1ccc(NC(=S)NN(C)C(=S)Nc2ccc(OCC)cc2)cc1	3	u	-3	2%	7.9µM*

Source: PubChem (National Center for Advancing Translational Sciences (NCATS))
